# Measured values taken from PubChem BioAssay AID1159580 (chemical genetic matrix, 2015).
# In all, about 5,500 compounds went through this assay and about 2,000 (36%) were called active. About 18% were inconclusive and are not listed. This is one part of the list. A number with no mark means an inactive call. Rule as the data show it: active = normalized growth mostly below about 0.91 (no sharp cut-off); inconclusive = no clear call, values can overlap the other calls; inactive = mostly above about 0.92.
# Assay: chemical genetic growth profiling, strain panel (AID 1159580);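 also: tested at 20 µM; growth read once vehicle control cultures reached saturation at 30 °C; 1 = growth at the plate median or of vehicle wells; lower values mean less growth of the strain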
# Settings: S. cerevisiae deletion strains, growth OD
smiles,measurement,setting,value
COc1cc2c(cc1OC)[C@@H]1C(=O)c3ccc(O)c(CC=C(C)C)c3O[C@@H]1CO2,normalized growth,"locus YJL168C, strain set2, hits give low values",0.979
same,normalized growth,"locus YJL187C, strain SWE1 (second series), hits give low values",0.951
same,normalized growth,"locus YJL187C, strain SWE1, hits give low values",1.1 [resistant] (active)
same,normalized growth,"locus YJR043C, strain POL32, hits give low values",1.05
same,normalized growth,"locus YKL009W, strain mrt4, hits give low values",0.93
same,normalized growth,"locus YKL068W, hits give low values",0.969
same,normalized growth,"locus YKL085W, strain MDH1 (second series), hits give low values",0.963
same,normalized growth,"locus YKL085W, strain MDH1, hits give low values",0.963
same,normalized growth,"locus YKL160W, strain elf1, hits give low values",1.02
same,normalized growth,"locus YKR001C, strain vps1, hits give low values",1.02
same,normalized growth,"locus YKR026C, strain gcn3, hits give low values",1
same,normalized growth,"locus YKR091W, strain srl3, hits give low values",1.03
same,normalized growth,"locus YLL001W, strain dnm1, hits give low values",1
same,normalized growth,"locus YLL026W, hits give low values",1.03
same,normalized growth,"locus YLL041C, strain sdh2, hits give low values",1.09 [resistant] (active)
same,normalized growth,"locus YLR027C, strain aat2, hits give low values",1.07
same,normalized growth,"locus YLR039C, strain RIC1, hits give low values",0.925
same,normalized growth,"locus YLR058C, strain SHM2, hits give low values",0.98
same,normalized growth,"locus YLR102C, strain apc9, hits give low values",0.991
same,normalized growth,"locus YLR221C, strain rsa3, hits give low values",1.04
same,normalized growth,"locus YLR258W, strain gsy2, hits give low values",1.06
same,normalized growth,"locus YLR262C, strain YPT6 (second series), hits give low values",0.97
same,normalized growth,"locus YLR262C, strain YPT6, hits give low values",0.906
same,normalized growth,"locus YLR268W, strain sec22, hits give low values",1.02
same,normalized growth,"locus YLR320W, strain mms22, hits give low values",0.961
same,normalized growth,"locus YLR330W, strain CHS5, hits give low values",0.99
same,normalized growth,"locus YLR342W, strain FKS1 (second series), hits give low values",1.06
same,normalized growth,"locus YLR342W, strain FKS1, hits give low values",1.02
same,normalized growth,"locus YLR357W, strain rsc2, hits give low values",1.05
same,normalized growth,"locus YLR370C, strain arc18, hits give low values",1
same,normalized growth,"locus YLR371W, strain rom2, hits give low values",1.02
same,normalized growth,"locus YLR384C, strain iki3, hits give low values",0.971
same,normalized growth,"locus YLR418C, strain cdc73, hits give low values",1
same,normalized growth,"locus YML016C, strain PPZ1, hits give low values",1
same,normalized growth,"locus YML032C, strain rad52, hits give low values",1.01
same,normalized growth,"locus YML120C, strain ndi1, hits give low values",0.976
same,normalized growth,"locus YML124C, strain tub3, hits give low values",0.989
same,normalized growth,"locus YMR058W, strain fet3, hits give low values",1
same,normalized growth,"locus YMR078C, strain ctf18, hits give low values",1.01
same,normalized growth,"locus YMR125W, strain sto1, hits give low values",1.01
same,normalized growth,"locus YMR129W, hits give low values",1.01
same,normalized growth,"locus YMR205C, strain PFK2, hits give low values",1.02
same,normalized growth,"locus YMR223W, strain ubp8, hits give low values",0.995
same,normalized growth,"locus YMR231W, strain pep5, hits give low values",0.959
same,normalized growth,"locus YMR307W, strain GAS1, hits give low values",1.1
same,normalized growth,"locus YNL067W, strain RPL9B, hits give low values",0.958
same,normalized growth,"locus YNL071W, strain lat1, hits give low values",1.02
same,normalized growth,"locus YNL128W, strain TEP1, hits give low values",0.966
same,normalized growth,"locus YNL209W, strain ssb2, hits give low values",1.05
same,normalized growth,"locus YNL233W, strain BNI4, hits give low values",0.947
same,normalized growth,"locus YNL248C, strain rpa49, hits give low values",1.01
same,normalized growth,"locus YNL250W, strain rad50, hits give low values",0.923
same,normalized growth,"locus YNL271C, strain bni1, hits give low values",1
same,normalized growth,"locus YNL298W, strain CLA4, hits give low values",0.959
same,normalized growth,"locus YNL307C, strain MCK1, hits give low values",0.967
same,normalized growth,"locus YNL322C, strain KRE1 (second series), hits give low values",1.04
same,normalized growth,"locus YNL322C, strain KRE1, hits give low values",0.985
same,normalized growth,"locus YNR049C, strain mso1, hits give low values",0.999
same,normalized growth,"locus YNR052C, strain pop2, hits give low values",0.986
same,normalized growth,"locus YOL012C, strain htz1",0.715
same,normalized growth,"locus YOL147C, strain pex11, hits give low values",0.987
same,normalized growth,"locus YOR001W, strain rrp6, hits give low values",1.05
same,normalized growth,"locus YOR061W, strain CKA2, hits give low values",0.99
same,normalized growth,"locus YOR069W, strain VPS5, hits give low values",0.98
same,normalized growth,"locus YOR070C, strain gyp1, hits give low values",1.02
same,normalized growth,"locus YOR080W, strain dia2, hits give low values",1.07
same,normalized growth,"locus YOR083W, strain WHI5, hits give low values",1
same,normalized growth,"locus YOR106W, strain vam3, hits give low values",1.13 [resistant] (active)
same,normalized growth,"locus YOR136W, strain idh2, hits give low values",0.98
same,normalized growth,"locus YOR144C, strain elg1, hits give low values",0.993
same,normalized growth,"locus YOR184W, strain ser1, hits give low values",1.08
same,normalized growth,"locus YOR265W, strain rbl2, hits give low values",1
same,normalized growth,"locus YOR270C, strain vph1, hits give low values",0.971
same,normalized growth,"locus YOR290C, strain snf2, hits give low values",1.01
same,normalized growth,"locus YOR316C, strain cot1, hits give low values",0.966
same,normalized growth,"locus YPL051W, strain arl3, hits give low values",1
same,normalized growth,"locus YPL055C, strain LGE1, hits give low values",1.01
same,normalized growth,"locus YPL078C, strain atp4, hits give low values",1.01
same,normalized growth,"locus YPL106C, strain sse1, hits give low values",1.11
same,normalized growth,"locus YPL240C, strain hsp82, hits give low values",1.11 [resistant] (active)
same,normalized growth,"locus YPR119W, strain clb2, hits give low values",0.986
same,normalized growth,"locus YPR141C, strain kar3, hits give low values",1.01
same,normalized growth,"locus YPR163C, strain tif3, hits give low values",1.01
same,normalized growth,"locus YPR167C, strain met16, hits give low values",0.987
same,normalized growth,"strain wtn01, hits give low values",1.04
